# Compound activity deposited in PubChem BioAssay by The Scripps Research Institute Molecular Screening Center.
# Shown are actives, neighbours in structure and some others; about 3.3% of the full set was active somewhere.
# TLR9-MyD88 inh: inhibitors of TLR9-MyD88 association in cells, primary screen, cell-based, CHO, BLA complementation, fluorescence. AID 504734, 2011. 340,000 compounds, 0.21% hits. inhibition, % at 4.98 µM. CCF4 FRET ratio. Toll-like receptor 9 (Homo sapiens) + Myeloid differentiation primary response protein …;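 active = inhibition above the mean over all tested compounds plus 3 SD, cut at about 21% in these data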
# Target sequence (Q99836 whole entry, looked up): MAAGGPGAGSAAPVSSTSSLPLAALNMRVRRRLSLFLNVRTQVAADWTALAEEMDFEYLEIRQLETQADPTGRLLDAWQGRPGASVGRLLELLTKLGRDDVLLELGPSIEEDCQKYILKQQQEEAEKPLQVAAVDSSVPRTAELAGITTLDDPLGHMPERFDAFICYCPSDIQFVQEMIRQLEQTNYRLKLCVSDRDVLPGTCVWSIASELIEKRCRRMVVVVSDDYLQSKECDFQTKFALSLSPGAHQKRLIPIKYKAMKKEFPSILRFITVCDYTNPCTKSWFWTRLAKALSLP
# Target sequence (Q9NR96 whole entry, looked up): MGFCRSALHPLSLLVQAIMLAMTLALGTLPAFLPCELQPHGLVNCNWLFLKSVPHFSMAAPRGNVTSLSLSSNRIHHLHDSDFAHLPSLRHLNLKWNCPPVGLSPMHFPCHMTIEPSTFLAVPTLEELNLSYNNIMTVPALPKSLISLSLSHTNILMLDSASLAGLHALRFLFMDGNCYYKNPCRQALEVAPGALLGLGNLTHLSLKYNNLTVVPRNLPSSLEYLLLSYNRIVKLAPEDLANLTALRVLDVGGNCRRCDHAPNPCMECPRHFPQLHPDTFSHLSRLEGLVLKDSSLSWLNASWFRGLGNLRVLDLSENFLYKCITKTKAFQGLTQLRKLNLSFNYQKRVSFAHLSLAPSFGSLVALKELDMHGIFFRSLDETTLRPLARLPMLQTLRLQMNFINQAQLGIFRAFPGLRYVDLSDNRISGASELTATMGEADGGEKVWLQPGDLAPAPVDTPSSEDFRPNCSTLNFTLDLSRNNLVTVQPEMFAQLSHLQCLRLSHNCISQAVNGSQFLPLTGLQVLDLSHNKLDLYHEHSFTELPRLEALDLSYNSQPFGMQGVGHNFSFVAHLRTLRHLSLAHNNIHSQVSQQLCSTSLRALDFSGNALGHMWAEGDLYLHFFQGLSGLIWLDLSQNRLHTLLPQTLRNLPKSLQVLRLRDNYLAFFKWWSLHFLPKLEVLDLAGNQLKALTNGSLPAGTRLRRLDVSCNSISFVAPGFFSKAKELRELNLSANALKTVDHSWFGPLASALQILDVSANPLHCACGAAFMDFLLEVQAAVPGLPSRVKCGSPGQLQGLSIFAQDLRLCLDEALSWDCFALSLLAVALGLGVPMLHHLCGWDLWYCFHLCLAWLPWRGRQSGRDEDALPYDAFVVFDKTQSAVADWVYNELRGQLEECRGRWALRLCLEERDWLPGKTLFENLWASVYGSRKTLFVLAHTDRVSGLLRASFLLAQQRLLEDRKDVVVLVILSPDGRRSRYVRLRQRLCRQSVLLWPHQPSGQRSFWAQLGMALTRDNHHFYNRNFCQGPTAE
# ABHD5-PLIN5 inh: ABHD5-PLIN5 interaction inhibitors, primary screen, cell lysate, split luciferase complementation, luminescence; Perilipin-5 (Homo sapiens) + 1-acylglycerol-3-phosphate O-acyltransferase ABHD5 (Homo …; Split G. princeps luciferase complementation, 4 h; 360,000 compounds, 0.78% hits; AID 602281, 2012; inhibition, % at 4 µM;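 active = inhibition above the mean inhibition across every tested compound plus 3 SD, cut at about 22% in these data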
# TLR4 MyD88 comp: inhibitors of TLR4-MyD88 association in cells, primary screen, cell-based, HeLa CL3-4, BLA complementation, FRET ratio; HeLa CL3-4 TLR4/MyD88 BLA complementation; inhibition, % at 8.4 µM; 200,000 compounds, 0.18% hits; AID 861, 2007; in the data active = inhibition above about 25%
# NOD2-RIPK2 inh: NOD2-RIPK2 binding disruptors in cells, primary screen, fluorescence, CHO cells, BLA complementation | CCF4 ratio | 360,000 compounds, 0.38% hits | Receptor-interacting serine/threonine-protein kinase 2 (Homo sapiens), O43353 | inhibition, % at 4.98 µM; in the data active = inhibition above about 21%
# PRMT1 inh: PRMT1 methyltransferase inhibitors, primary screen, biochemical, fluorescence polarization | AID 652257, 2013 | Protein arginine N-methyltransferase 1 (Homo sapiens), Q99873 | recombinant PRMT1, activity-based probe fluorescence polarization | 370,000 compounds, 1.3% hits | inhibition, % at 2.79 µM;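 active = inhibition above about 21% made by adding two undisclosed values, limit read from the data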
# rCAG RNA binder: binders of r(CAG) RNA repeats, primary screen, biochemical, fluorescence | r(CAG) RNA repeat, TO-PRO-1 dye displacement fluorescence | inhibition, % at 3 µM | 370,000 compounds, 1.3% hits;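 active = inhibition above the plate cutoff, the mean of all test compounds on that plate plus 3 SD, cut at about 35% in these data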;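 note: higher means more dye released from RNA so lower well fluorescence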
# rCAG binder conf: small molecules binding CAG repeat RNA – biochemical, fluorescence, confirmation. shares compounds with rCAG RNA binder. r(CAG) RNA repeat, TO-PRO-1 dye displacement fluorescence. inhibition, % at 3 µM. 4,300 compounds, 70% hits;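 active = inhibition above a per-plate cutoff, the mean inhibition of sample wells plus 3 SD, cut at about 35% in these data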;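 note: loss of TO-PRO-1 fluorescence as compound displaces dye from 1x1 AA loop RNA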
# dCAG dye counter: displacement of TO-PRO-1 from CAG DNA duplex, counter-screen for rCAG RNA repeat binder project, biochemical, fluorescence, TO-PRO-1 dye, d(CAG) DNA oligo; shares compounds with rCAG RNA binder; d(CAG) DNA oligo TO-PRO-1 dye displacement; inhibition, % at 3 µM; 4,300 compounds, 94% hits; AID 652068, 2013;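 active = inhibition above its plate's cutoff, the mean test-well inhibition plus 3 SD, cut at about 4.8% in these data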;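 note: hits displace the dye from DNA and so lower well fluorescence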
# DNA CAG DR: inhibitors of DNA CAG/GTC TO-PRO-1 complex, dose response, counter-screen for rCAG RNA repeat binder project, biochemical, fluorescence, TO-PRO-1 dye | shares compounds with rCAG RNA binder | 250 compounds, 20% hits | DNA CAG/GTC duplex TO-PRO-1 dye displacement fluorescence | IC50, µM | AID 686960, 2013; in the data active = IC50 below about 10 µM
# Hits are given with their value; n = inactive; x = not tested or not shown.
SMILES,TLR9-MyD88 inh,ABHD5-PLIN5 inh,TLR4 MyD88 comp,NOD2-RIPK2 inh,PRMT1 inh,rCAG RNA binder,rCAG binder conf,dCAG dye counter,others
O=c1cc(-c2ccccc2Cl)oc2cc(O)cc(O)c12,n,n,n,n,n,n,x,x,
O=C(Nc1ccccc1C(=O)Nc1ccccc1C(=O)O)c1ccccc1,n,n,x,n,n,73,66,26,
Cc1ccccc1NS(=O)(=O)c1ccc2c(c1)CCC(=O)N2,x,n,x,n,n,n,x,x,
O=C(CSc1nnc(-c2ccco2)c(-c2ccco2)n1)c1ccccc1,n,n,n,n,64.9,74.6,57.5,26.4,
CN(C(=O)c1cccc(NC(=O)Cc2cccc(NC(=O)C3CCCN(C(=O)C4CCC4)C3)c2)c1)C1CCC1 (centres undefined),n,n,x,n,n,n,x,x,
O=c1[nH]n2c(=O)c3c([nH]c2c1N=Nc1cccc(Cl)c1)CCC3,n,n,n,n,n,84.7,72.8,30.9,DNA CAG DR=8.41
COc1ccc(C(=O)NC(=S)SCC(=O)O)cc1,n,n,x,n,n,n,x,x,
COC(=O)c1cccc(N2CCCC2=O)c1,n,n,x,n,n,n,x,x,
Cc1ccc(C(=O)Nc2ccc(S(=O)(=O)NC3=NCCCCC3)cc2)cc1S(=O)(=O)N1CCOCC1,n,n,x,n,n,n,x,x,
CC(/C=C1\SC(=S)N(c2ccc(C(=O)O)cc2)C1=O)=C\c1ccccc1,n,n,x,n,n,55.5,84.0,51.9,
O=C(Nc1c(C(=O)O)[nH]c2ccccc12)c1cccc(C(F)(F)F)c1,n,n,x,n,n,38.8,n,n,
Cc1cc(C)c(Nc2cc(S(=O)(=O)O)c(N)c3c2C(=O)c2ccccc2C3=O)c(C)c1,n,n,n,n,n,93.8,93.4,79.4,
COC(=O)CSc1nnc(-c2ccc(NS(=O)(=O)c3ccc(Cl)s3)cc2)o1,x,x,x,x,n,39,n,5.8,
O=C(O)CCCc1ccc2ccc3cccc4ccc1c2c34,n,n,x,n,n,46.6,n,7.5,
CCCOc1ccc(C(=O)N/N=C/c2c[nH]c3ccc(Br)cc23)cc1,n,n,x,n,n,37,n,12,
CCOC(=O)c1c(NC(=O)C(C)Sc2nnc(C)c(=O)[nH]2)sc2c1CCCC2 (centres undefined),n,n,x,n,n,69,66,30,
COc1ccc(NC(=O)CSc2nnc(NC(C)=O)s2)c([N+](=O)[O-])c1,n,n,n,n,n,55.3,n,n,
COc1nccnc1NS(=O)(=O)c1ccc(NC(=S)NC(=O)/C=C/c2ccc(F)cc2)cc1,n,n,n,n,n,71,59,24,
O=C(N/N=C/c1cc([N+](=O)[O-])cc([N+](=O)[O-])c1O)C(O)(c1ccccc1)c1ccccc1,n,n,x,n,n,68,71,30,
CC(C)(C)OC(=O)N[C@@H](Cc1ccccc1)c1nnc(SCC(N)=O)o1,n,n,x,n,n,n,x,x,
CC(C)c1cc(C(=O)NCc2ccco2)no1,n,n,n,n,n,n,x,x,
O=C(CCCCCn1c(=O)[nH]c2ccsc2c1=O)NCc1ccc2c(c1)OCO2,n,n,n,n,n,n,x,x,
O=C(CCC(=O)c1ccc(Oc2ccccc2)cc1)Nc1ccc(C(=O)O)cc1,n,n,x,n,n,n,x,x,
CCOC(=O)c1c(-n2c(C)cc(C=O)c2C)sc2c1CCCC2,n,n,n,n,n,n,x,x,
O=C(O)Cn1cc(/C=N/NC(=O)c2cc3cc(Br)ccc3o2)c2ccccc21,n,n,x,n,n,50,56,17,
SMILES,TLR9-MyD88 inh,ABHD5-PLIN5 inh,TLR4 MyD88 comp,NOD2-RIPK2 inh,PRMT1 inh,rCAG RNA binder,rCAG binder conf,dCAG dye counter,others
Cc1sc(NC(=O)C2CCCO2)c(C(N)=O)c1C (centres undefined),n,n,n,n,n,42,n,n,
C=CCOC(=O)C1=C(C)NC(=O)NC1c1cc2c(cc1Br)OCO2 (centres undefined),n,n,x,n,n,n,x,x,
CCCCOc1ccc(/C=C(\C(=O)O)c2ccc(S(=O)(=O)N3CCCC3)s2)cc1,n,n,x,n,n,67,66,28,
CC(=O)Nc1sc2c(c1-c1cc3ccccc3o1)CCNC2,x,x,x,x,n,x,x,x,
COc1ccc(/C=C2/SC(=S)N(NS(=O)(=O)c3ccccc3)C2=O)cc1,n,n,x,n,n,74,66,29,
CCS(=O)(=O)c1ccc2c(c1)N(S(C)(=O)=O)CC(C(=O)NC1CC1)O2 (centres undefined),n,n,n,n,n,n,x,x,
Cc1ccc(S(=O)(=O)N2[C@@H](c3ccccc3)C(C(=O)O)=CC[C@H]2c2ccc(C(C)C)cc2)cc1,n,n,x,n,n,81,78,41,
CC(=O)c1ccc(NS(=O)(=O)c2cccc(C(=O)Nc3ccccc3C(=O)O)c2)cc1,n,n,x,n,n,49,n,6.4,
O=C(Nc1cc(Cl)ccc1-n1cncn1)c1ccc(Br)o1,n,n,x,n,n,n,x,x,
Cc1ccc2c(c1)c1c3n2CCN=C3CCC1,n,n,n,n,n,n,x,x,
